Measurements published in the supplement of paper PMC10849652.
Of roughly 7,900 targets only a part is listed; those with a hit were picked by preference. About 0.6% of all pairs of compound and target were hits.

Key:
Experiment in all cases: log2 fold change, soluble protein after heating vs DMSO (PISA); higher = thermal stabilisation; K562 cells, 10 uM, 30 min; active = over 0.2 and 3.5 SD of the protein, either way, in both replicates (recomputed)
[1] = compound: CS(=O)(=O)c1ccc(-c2cnc(N)c(C(=O)Nc3ccccc3)n2)cc1
Summary of the method: (§1)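 K562 cells (2×10^6 cells/mL) were treated with 10 μM compound for 30 min, and aliquots were heated for 3 min over 48°C-58°C. Pooled aliquots were extracted in PBS with 0.5% NP-40 at 4°C, and the supernatant after 21,000xg for 90 min was measured by TMTpro 16plex LC-MS/MS with channel sums equalised. Reported thermal stability, relative to control samples and from duplicates, is a log2 fold change.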

[2] = compound: C[C@@H](Oc1cc(-c2cnn(C3CCNCC3)c2)cnc1N)c1c(Cl)ccc(F)c1Cl [crizotinib]
Summary of the method: as §1

[3] = compound: C[C@@H]1COCCN1C2=NC(=NC(=C2)C3(CC3)S(=O)(=O)C)C4=C5C=CNC5=CC=C4
Summary of the method: as §1

[4] = compound: C[C@H](C1=CC=C(C=C1)C(=O)NC2=C3C=CNC3=NC=C2)N
Summary of the method: as §1

[5] = compound: C[C@H](Nc1ncnc2nc[nH]c12)c1cc2cccc(Cl)c2c(=O)n1-c1ccccc1 [duvelisib]
Summary of the method: as §1

[6] = compound: Cc1cc(Nc2cc(CN3CCOCC3)c3nc(C)c(Cc4ccc(Cl)cc4F)n3n2)n[nH]1 [gandotinib]
Summary of the method: as §1

[7] = compound: Cc1cc(Nc2cc(N3CCN(C)CC3)nc(Sc3ccc(NC(=O)C4CC4)cc3)n2)n[nH]1 [tozasertib]
Summary of the method: as §1

[8] = compound: Cc1cc(SCc2sc(-c3ccc(C(F)(F)F)cc3)nc2C)ccc1OCC(=O)O
Summary of the method: as §1

[9] = compound: Cc1ccc(-n2nc(C(C)(C)C)cc2NC(=O)Nc2ccc(OCCN3CCOCC3)c3ccccc23)cc1 [doramapimod]
Summary of the method: as §1

[10] = compound: Cc1ccc(C(=O)N(CCCN)[C@@H](c2nc3cc(Cl)ccc3c(=O)n2Cc2ccccc2)C(C)C)cc1 [ispinesib]
Summary of the method: as §1

Measured: log2 fold change

ROCK2 (UniProt O75116)
Sequence of UniProt O75116 (O75116 whole entry, looked up): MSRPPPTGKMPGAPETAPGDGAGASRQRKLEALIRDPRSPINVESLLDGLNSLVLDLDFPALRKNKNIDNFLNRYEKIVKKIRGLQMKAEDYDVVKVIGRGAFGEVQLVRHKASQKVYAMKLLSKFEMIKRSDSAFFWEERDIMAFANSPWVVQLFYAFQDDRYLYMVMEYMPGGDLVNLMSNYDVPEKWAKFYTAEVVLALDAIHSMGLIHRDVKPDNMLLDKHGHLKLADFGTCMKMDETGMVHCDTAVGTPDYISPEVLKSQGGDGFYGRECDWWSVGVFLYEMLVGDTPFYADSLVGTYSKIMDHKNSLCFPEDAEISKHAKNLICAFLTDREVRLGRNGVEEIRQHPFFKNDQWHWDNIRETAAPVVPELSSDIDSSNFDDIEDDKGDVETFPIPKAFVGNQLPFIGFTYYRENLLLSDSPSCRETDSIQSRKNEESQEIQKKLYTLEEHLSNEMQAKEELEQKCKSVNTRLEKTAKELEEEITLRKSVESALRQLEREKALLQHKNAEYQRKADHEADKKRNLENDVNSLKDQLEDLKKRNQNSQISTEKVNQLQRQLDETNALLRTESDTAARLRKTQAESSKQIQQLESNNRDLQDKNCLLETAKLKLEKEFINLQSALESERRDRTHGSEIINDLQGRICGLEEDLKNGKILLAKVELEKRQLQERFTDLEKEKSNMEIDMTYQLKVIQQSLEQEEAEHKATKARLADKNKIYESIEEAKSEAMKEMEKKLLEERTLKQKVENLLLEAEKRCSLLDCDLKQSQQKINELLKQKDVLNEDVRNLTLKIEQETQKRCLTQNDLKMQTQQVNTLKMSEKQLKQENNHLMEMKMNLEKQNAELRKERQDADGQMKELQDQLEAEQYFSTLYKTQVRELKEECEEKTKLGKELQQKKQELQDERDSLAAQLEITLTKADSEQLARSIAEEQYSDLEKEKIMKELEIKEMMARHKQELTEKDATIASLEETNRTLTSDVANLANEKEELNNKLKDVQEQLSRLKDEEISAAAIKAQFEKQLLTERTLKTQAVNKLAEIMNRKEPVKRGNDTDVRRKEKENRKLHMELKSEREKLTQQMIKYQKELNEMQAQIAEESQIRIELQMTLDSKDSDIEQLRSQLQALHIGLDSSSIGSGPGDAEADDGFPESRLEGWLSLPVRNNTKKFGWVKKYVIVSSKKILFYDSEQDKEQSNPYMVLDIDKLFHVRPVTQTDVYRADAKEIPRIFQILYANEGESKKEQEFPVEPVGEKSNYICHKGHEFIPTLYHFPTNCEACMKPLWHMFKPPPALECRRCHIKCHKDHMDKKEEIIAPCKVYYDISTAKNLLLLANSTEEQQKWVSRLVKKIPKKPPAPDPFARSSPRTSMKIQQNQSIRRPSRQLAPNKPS
inactive: [1] 0.033 | [2] -0.041 | [3] 0.026 | [5] 0.025 | [6] -0.049 | [7] -0.035 | [8] 0.004 | [9] 0.007 | [10] -0.049
active: [4] 0.392

RMC1 (UniProt Q96DM3)
active: [2] -0.509 | [10] -0.254
inactive: [1] 0.021 | [3] 0.061 | [4] -0.012 | [5] -0.005 | [6] 0.027 | [7] 0.026 | [8] 0.066 | [9] 0.038

RPS12 (UniProt P25398)
inactive: [1] -0.041 | [2] 0.078 | [3] -0.098 | [4] 0.165 | [5] -0.061 | [6] 0.124 | [7] -0.003 | [8] -0.011 | [9] 0.012 | [10] 0.017

RALA (UniProt P11233)
Sequence of UniProt P11233 (P11233 whole entry, looked up): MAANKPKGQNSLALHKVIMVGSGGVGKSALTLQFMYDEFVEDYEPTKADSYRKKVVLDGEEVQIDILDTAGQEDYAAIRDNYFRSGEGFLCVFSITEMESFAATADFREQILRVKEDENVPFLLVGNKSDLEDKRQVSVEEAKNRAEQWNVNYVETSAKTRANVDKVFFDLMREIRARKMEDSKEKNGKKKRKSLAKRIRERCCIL
inactive: [1] 0.026 | [2] 0.112 | [3] 0.088 | [4] -0.097 | [5] -0.046 | [6] -0.001 | [7] 0.016 | [8] -0.009 | [9] -0.009 | [10] 0.03

RABGAP1L isoform 5 (UniProt Q5R372)
inactive: [1] 0.071 | [2] 0.003 | [3] 0.022 | [4] 0.046 | [5] 0.008 | [7] -0.121 | [8] -0.015 | [9] -0.073

RB1 (UniProt P06400)
inactive: [1] 0.041 | [2] -0.112 | [3] 0.117 | [4] -0.07 | [5] 0.033 | [6] -0.168 | [7] -0.001 | [8] -0.024 | [9] 0.022 | [10] -0.002

RNF220 (UniProt Q5VTB9)
inactive: [1] -0.001 | [2] 0.096 | [3] -0.003 | [4] -0.042 | [5] 0.055 | [6] -0.012 | [7] 0.043 | [8] -0.011 | [9] -0.057 | [10] 0.073

RCOR1 (UniProt Q9UKL0)
Sequence of UniProt Q9UKL0 (Q9UKL0 whole entry, looked up): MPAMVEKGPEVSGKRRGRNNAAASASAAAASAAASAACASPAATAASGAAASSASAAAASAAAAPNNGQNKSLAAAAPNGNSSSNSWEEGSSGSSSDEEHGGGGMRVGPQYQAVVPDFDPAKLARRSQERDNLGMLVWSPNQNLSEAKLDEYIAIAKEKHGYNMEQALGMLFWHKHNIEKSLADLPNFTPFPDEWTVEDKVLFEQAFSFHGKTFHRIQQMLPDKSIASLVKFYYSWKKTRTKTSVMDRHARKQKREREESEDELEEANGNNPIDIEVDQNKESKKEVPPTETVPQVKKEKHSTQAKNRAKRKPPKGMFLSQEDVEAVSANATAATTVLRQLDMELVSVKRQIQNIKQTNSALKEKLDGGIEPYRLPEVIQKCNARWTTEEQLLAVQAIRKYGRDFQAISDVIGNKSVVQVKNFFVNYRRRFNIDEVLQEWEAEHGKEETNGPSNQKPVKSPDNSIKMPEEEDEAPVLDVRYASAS
inactive: [1] 0.011 | [2] -0.033 | [3] 0.095 | [4] 0.071 | [5] 0.088 | [6] -0.046 | [7] 0.005 | [8] 0.041 | [9] 0.001 | [10] -0.031

SAP30 (UniProt O75446)
inactive: [1] -0.087 | [2] 0.012 | [3] -0.047 | [4] 0.098 | [5] -0.09 | [6] 0.162 | [8] 0.124 | [9] -0.088

RPA3 (UniProt P35244)
inactive: [1] -0.044 | [2] 0.042 | [3] -0.162 | [4] -0.098 | [5] 0.043 | [6] 0.11 | [7] 0.053 | [8] 0.003 | [9] -0.054 | [10] 0.109

RIOK3 (UniProt O14730)
inactive: [1] -0.004 | [2] -0.031 | [3] 0.029 | [4] -0.026 | [5] 0.034 | [6] 0.086 | [7] -0.033 | [8] -0.011 | [9] -0.019 | [10] -0.004

SDHAF2 (UniProt Q9NX18)
inactive: [1] -0.042 | [2] -0.183 | [3] 0.07 | [4] -0.111 | [5] 0.082 | [6] 0.057 | [7] 0.002 | [8] -0.125 | [9] -0.051 | [10] 0.006

SELENOH (UniProt Q8IZQ5)
inactive: [1] -0.19 | [2] 0 | [3] -0.014 | [4] -0.022 | [5] -0.101 | [6] -0.12 | [7] -0.008 | [8] -0.051 | [9] -0.018 | [10] 0.036

SCG3 (UniProt Q8WXD2)
inactive: [1] -0.069 | [2] 0.074 | [3] -0.089 | [4] -0.109 | [5] 0 | [6] -0.101 | [7] 0.075 | [8] -0.194 | [9] 0.124 | [10] 0.171

SLC1A5 (UniProt Q15758)
Sequence of UniProt Q15758 (Q15758 whole entry, looked up): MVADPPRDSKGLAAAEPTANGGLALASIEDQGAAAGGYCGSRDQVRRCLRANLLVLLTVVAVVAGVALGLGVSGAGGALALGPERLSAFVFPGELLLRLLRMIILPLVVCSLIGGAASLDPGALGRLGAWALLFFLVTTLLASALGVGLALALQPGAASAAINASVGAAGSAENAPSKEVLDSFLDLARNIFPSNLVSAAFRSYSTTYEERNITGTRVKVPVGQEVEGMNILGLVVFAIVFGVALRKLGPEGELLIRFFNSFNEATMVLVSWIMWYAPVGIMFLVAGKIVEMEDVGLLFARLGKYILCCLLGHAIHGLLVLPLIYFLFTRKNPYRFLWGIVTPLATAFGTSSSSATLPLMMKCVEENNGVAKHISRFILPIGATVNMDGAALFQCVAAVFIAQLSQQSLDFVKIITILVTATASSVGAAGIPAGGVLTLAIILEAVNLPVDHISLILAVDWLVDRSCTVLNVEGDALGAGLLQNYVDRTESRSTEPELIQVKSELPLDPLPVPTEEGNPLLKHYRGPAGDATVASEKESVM
inactive: [1] 0.026 | [2] 0.13 | [3] 0.072 | [4] -0.186 | [5] 0.044 | [6] -0.105 | [7] -0.064 | [8] -0.091 | [9] -0.007 | [10] 0.167

SDHAF4 (UniProt Q5VUM1)
Sequence of UniProt Q5VUM1 (Q5VUM1 whole entry, looked up): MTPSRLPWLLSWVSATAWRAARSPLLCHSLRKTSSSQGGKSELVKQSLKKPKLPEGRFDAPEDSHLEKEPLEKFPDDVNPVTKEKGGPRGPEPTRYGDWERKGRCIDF
inactive: [1] 0.033 | [2] -0.047 | [3] 0.153 | [4] 0.181 | [5] 0.003 | [7] 0 | [8] -0.038 | [9] 0.091

RABGGTA (UniProt Q92696)
Sequence of UniProt Q92696 (Q92696 whole entry, looked up): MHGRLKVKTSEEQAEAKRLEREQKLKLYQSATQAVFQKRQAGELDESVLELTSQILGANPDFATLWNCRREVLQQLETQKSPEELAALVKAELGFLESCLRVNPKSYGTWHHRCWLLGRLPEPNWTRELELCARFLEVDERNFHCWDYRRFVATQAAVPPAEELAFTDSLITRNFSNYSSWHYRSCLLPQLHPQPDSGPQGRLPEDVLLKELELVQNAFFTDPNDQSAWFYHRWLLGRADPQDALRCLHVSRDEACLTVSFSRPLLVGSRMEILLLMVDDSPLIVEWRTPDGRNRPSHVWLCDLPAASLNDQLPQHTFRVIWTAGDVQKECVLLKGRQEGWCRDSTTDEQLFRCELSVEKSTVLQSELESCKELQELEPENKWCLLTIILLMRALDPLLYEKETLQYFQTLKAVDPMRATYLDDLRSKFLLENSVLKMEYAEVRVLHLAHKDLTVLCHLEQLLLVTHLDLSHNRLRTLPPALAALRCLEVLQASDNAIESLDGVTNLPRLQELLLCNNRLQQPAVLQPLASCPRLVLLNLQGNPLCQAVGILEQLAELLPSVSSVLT
inactive: [1] -0.035 | [2] -0.076 | [3] 0.046 | [4] -0.058 | [5] 0.045 | [6] -0.004 | [7] -0.036 | [8] -0.008 | [9] 0.017 | [10] 0.026

SCPEP1 (UniProt Q9HB40)
active: [2] -0.254
inactive: [1] -0.03 | [3] -0.041 | [4] -0.028 | [5] 0.083 | [6] 0.127 | [7] -0.03 | [8] 0.032 | [9] -0.032 | [10] -0.163

RRP12 (UniProt Q5JTH9)
active: [4] 0.811
inactive: [1] -0.056 | [2] -0.074 | [3] -0.242 | [5] -0.014 | [6] 0.074 | [7] -0.092 | [8] 0.053 | [9] 0.203 | [10] -0.172

RPP14 (UniProt O95059)
Sequence of UniProt O95059 (O95059 whole entry, looked up): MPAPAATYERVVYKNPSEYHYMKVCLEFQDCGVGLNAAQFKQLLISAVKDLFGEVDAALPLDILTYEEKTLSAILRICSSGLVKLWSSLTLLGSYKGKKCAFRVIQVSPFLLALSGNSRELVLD
inactive: [1] -0.048 | [2] -0.046 | [3] 0.019 | [4] -0.076 | [5] -0.019 | [6] -0.119 | [7] 0.052 | [8] -0.054 | [9] 0.06 | [10] 0.03

SKP1 (UniProt P63208)
inactive: [1] -0.052 | [2] 0.027 | [3] -0.039 | [4] -0.19 | [5] -0.054 | [6] -0.035 | [7] 0.001 | [8] 0.038 | [9] -0.096 | [10] 0.089

SERPINA7 (UniProt P05543)
inactive: [1] -0.16 | [2] 0.133 | [3] -0.095 | [4] 0.257 | [5] -0.201 | [6] -0.02 | [7] -0.046 | [8] -0.158 | [9] 0.217 | [10] 0.068

RPS20 isoform 2 (UniProt P60866)
inactive: [1] -0.062 | [2] 0.013 | [3] -0.176 | [4] 0.174 | [5] -0.034 | [6] 0.129 | [7] 0.008 | [8] 0.004 | [9] 0.048 | [10] -0.066

RBIS (UniProt Q8N0T1)
inactive: [1] -0.157 | [2] -0.097 | [3] -0.086 | [4] 0.069 | [5] -0.028 | [6] 0.053 | [7] -0.014 | [8] -0.045 | [9] 0.062 | [10] 0.009

SEC23IP (UniProt Q9Y6Y8)
Sequence of UniProt Q9Y6Y8 (Q9Y6Y8 whole entry, looked up): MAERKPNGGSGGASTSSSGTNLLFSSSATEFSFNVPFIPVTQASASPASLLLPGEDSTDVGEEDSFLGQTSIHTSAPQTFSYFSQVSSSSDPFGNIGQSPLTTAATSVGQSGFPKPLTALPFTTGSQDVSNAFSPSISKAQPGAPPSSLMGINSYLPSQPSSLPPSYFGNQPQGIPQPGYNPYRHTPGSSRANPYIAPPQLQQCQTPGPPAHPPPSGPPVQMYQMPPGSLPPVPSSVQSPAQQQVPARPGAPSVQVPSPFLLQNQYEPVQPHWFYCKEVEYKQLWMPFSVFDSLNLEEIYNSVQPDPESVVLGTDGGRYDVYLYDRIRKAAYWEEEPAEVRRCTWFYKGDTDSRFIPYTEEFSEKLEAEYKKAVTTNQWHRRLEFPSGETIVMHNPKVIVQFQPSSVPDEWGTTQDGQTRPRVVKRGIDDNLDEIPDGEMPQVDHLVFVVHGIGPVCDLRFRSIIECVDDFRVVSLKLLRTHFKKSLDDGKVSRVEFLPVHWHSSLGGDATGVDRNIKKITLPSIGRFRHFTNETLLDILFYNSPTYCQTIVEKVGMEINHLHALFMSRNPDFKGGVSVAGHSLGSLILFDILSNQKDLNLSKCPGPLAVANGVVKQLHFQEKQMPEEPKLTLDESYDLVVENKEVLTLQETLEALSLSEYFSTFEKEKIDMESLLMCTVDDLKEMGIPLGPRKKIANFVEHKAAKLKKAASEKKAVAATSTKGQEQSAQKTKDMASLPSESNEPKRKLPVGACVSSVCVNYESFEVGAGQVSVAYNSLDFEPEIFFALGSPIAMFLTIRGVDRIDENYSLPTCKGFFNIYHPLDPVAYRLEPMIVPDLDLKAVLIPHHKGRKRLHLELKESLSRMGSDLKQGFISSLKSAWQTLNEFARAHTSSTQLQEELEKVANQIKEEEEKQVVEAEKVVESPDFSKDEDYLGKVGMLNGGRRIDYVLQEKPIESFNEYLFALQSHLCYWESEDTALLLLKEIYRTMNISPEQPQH
inactive: [1] 0.142 | [2] -0.238 | [3] 0.055 | [4] 0.039 | [5] 0.021 | [6] -0.212 | [7] -0.002 | [8] 0.074 | [9] 0.043 | [10] -0.166

RELA (UniProt Q04206)
inactive: [1] 0.03 | [2] 0.036 | [3] 0.005 | [4] -0.029 | [5] 0.018 | [6] -0.086 | [7] 0.059 | [8] 0.055 | [10] 0.017

RAP1GDS1 isoform 5 (UniProt P52306)
Sequence of UniProt P52306 (P52306 whole entry, looked up): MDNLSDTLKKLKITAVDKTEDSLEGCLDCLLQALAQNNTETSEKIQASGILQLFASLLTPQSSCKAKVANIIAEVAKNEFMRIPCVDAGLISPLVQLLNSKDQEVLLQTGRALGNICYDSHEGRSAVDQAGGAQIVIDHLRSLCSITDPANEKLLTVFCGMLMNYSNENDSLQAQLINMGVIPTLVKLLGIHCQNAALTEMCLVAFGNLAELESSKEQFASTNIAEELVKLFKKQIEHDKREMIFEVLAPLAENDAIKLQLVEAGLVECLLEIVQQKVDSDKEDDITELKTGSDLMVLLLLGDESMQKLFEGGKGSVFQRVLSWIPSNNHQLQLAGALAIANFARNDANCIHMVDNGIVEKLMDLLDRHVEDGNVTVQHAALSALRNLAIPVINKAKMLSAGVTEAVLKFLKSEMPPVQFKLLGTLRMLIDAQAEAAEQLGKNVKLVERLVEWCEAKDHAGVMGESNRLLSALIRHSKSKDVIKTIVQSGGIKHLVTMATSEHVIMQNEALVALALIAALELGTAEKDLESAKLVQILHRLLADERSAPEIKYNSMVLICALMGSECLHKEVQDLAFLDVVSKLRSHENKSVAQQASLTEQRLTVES
inactive: [1] 0.061 | [2] -0.062 | [3] 0.08 | [4] 0.009 | [5] -0.009 | [6] -0.066 | [7] 0.079 | [8] 0.036 | [9] -0.014 | [10] -0.096

REL (UniProt Q04864)
inactive: [1] 0.079 | [2] -0.04 | [3] 0.005 | [4] 0.02 | [5] -0.034 | [6] -0.321 | [7] 0.026 | [8] 0.028 | [9] -0.003 | [10] -0.088

REEP4 (UniProt Q9H6H4)
active: [10] -0.275
inactive: [1] -0.015 | [2] -0.148 | [3] -0.027 | [4] 0.02 | [5] -0.013 | [6] 0.001 | [7] -0.111 | [8] 0.02 | [9] 0.06

RDH13 (UniProt Q8NBN7)
inactive: [1] 0.04 | [2] -0.231 | [3] 0.161 | [4] -0.019 | [5] 0.082 | [6] -0.08 | [7] -0.101 | [8] 0.029 | [9] -0.037
active: [10] -0.322
